In the supplement of paper PMC10981050:
Values joined by “and” are separate entries in the source; they are usually repeats but may differ in a detail not shown here. Equal entries are not always repeated. Structures can show the parent of a compound that is named as a salt.

Legend:
Test in all cases: cell viability relative to vehicle control; higher = less cytotoxic
Conditions in all cases: 10 µM
K562 = test system: K562
Outline: (§1)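 After removal of identity-inconsistent compounds, the Selleck bioactive, kinase and epigenetic probe libraries were screened on CRISPR-edited mutant clones and isogenic wild-type clones of four leukaemia lines. Plates were 384-well, each well holding 2000 cells in 50 µL medium and receiving a single 10 µM acoustically dispensed dose. CellTiter-Glo luminescence was read 48 h later, after the supernatant was taken off. Genedata Screener was used to express viability as percent of the on-plate vehicle control.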

MARIMO = test system: MARIMO
Outline: as §1

MOLM14 = test system: MOLM14
Outline: as §1

OCI-AML2 = test system: OCI-AML2
Outline: as §1

| SMILES | cell viability (K562; SRSF2 genotype: SRSF2 P95H/wt) | cell viability (K562; SRSF2 genotype: SRSF2 wt/wt) [%] | cell viability (MARIMO; SRSF2 genotype: SRSF2 P95H/wt) [%] | cell viability (MARIMO; SRSF2 genotype: SRSF2 wt/wt) [%] | cell viability (MOLM14; SRSF2 genotype: SRSF2 P95H/wt) [%] | cell viability (MOLM14; SRSF2 genotype: SRSF2 wt/wt) [%] | cell viability (OCI-AML2; SRSF2 genotype: P95H/wt) [%] | cell viability (OCI-AML2; SRSF2 genotype: wt/wt) [%] |
| --- | --- | --- | --- | --- | --- | --- | --- | --- |
| Cc1c(Cl)cccc1Nc1ccccc1C(=O)O [Tolfenamic acid] | 103% and 101% | 101 | 107 | 102 | 99.8 | 102 | 106 | 106 |
| COC(=O)C1=CC[C@@]23CC[C@@H]([C@@](C)(/C=C/C=C(\C)C(=O)O)OC2=O)[C@@]3(OC(C)=O)CC1 [Pseudolaric Acid B] | 18.7% and 39.2% | 33.1 | 6.72 | 9.79 | 15.9 | 3.39 | 8.39 | 11.6 |
| CC(=O)O[C@H]1CC(=O)OC(C)(C)[C@@H]2CC(=O)[C@]3(C)[C@H](CC[C@@]4(C)[C@@H](c5ccoc5)OC(=O)[C@H]5O[C@]543)[C@@]12C [Nomilin] | 101% and 95.9% | 97.8 | 87.1 | 105 | 99.2 | 104 | 94.8 | 101 |
| CC(=O)Oc1ccccc1C(=O)Nc1ncc([N+](=O)[O-])s1 [Nitazoxanide (Alinia, Annita)] | 78.4% and 85.8% | 78.4 | 94.8 | 90.9 | 92.5 | 89.7 | 87.5 | 85.5 |
| COCCOC(=O)C1=C(C)NC(C)=C(C(=O)OC/C=C/c2ccccc2)C1c1cccc([N+](=O)[O-])c1 (configuration not stated) [Cilnidipine] | 87.1% and 86.8% | 81.2 | 88.1 | 98.1 | 78.8 | 81.6 | 78.9 | 74.5 |
| CN(CCNCc1cn(Cc2ccc(Cl)cc2)nn1)CCNc1ccnc2cc(Cl)ccc12 | 2.31% and 5.3% | 6.48 | 28.8 | 34.4 | 2.79 | 0.55 | 0.39 | 0.68 |
| Cc1ccn[nH]1 [3-Methylpyrazole] | 112% and 104% | 103 | 107 | 110 | 99.3 | 105 | 95.4 | 106 |
| COC(=O)c1ccc2c(c1)[nH]c1ncnc(NCCCN3CCCCC3)c12 | 78.5% and 68.9% | 73.5 | 49.9 | 49 | 23.7 | 15.7 | 24.2 | 31 |
| Cc1cc(=O)oc2ccc(O)cc12 [6-Hydroxy-4-methylcoumarin] | 111% and 101% | 107 | 107 | 97 | 101 | 103 | 96 | 104 |
| C[C@H]1[C@H](C)CC[C@]2(C(=O)O)CC[C@]3(C)C(=CC[C@@H]4[C@@]5(C)CCC(=O)C(C)(C)[C@@H]5CC[C@]43C)[C@H]12 [Ursonic acid] | 37.2% and 50.8% | 55.8 | 27.6 | 19 | 28.4 | 19.4 | 24.6 | 16.9 |
| O=C(/C=C/c1ccc2ccccc2n1)c1ccncc1 | 6.76% and 0.53% | 0.42 | 0.28 | 0.4 | 0.4 | 0.45 | 0.31 | 0.36 |
| CC(C)c1cc2c(cc1S(=O)(=O)O)[C@@]1(C)CCC[C@@](C)(C(=O)O)[C@@H]1CC2 [Ecabet sodium] | 95.2% and 96.4% | 105 | 96.6 | 101 | 97 | 99.7 | 105 | 91.8 |
| C[C@@H]1CC[C@@]2(OC1)O[C@H]1C[C@H]3[C@@H]4CC=C5C[C@@H](O[C@@H]6O[C@H](CO)[C@@H](O)[C@H](O[C@@H]7O[C@H](CO)[C@@H](O)[C@H](O)[C@H]7O)[C@H]6O[C@@H]6O[C@@H](C)[C@H](O)[C@@H](O)[C@H]6O)CC[C@]5(C)[C@H]4CC[C@]3(C)[C@H]1[C@@H]2C [Gracillin] | 31.2% and 29.4% | 1.47 | 70.2 | 11.4 | 12 | 0.55 | 5.61 | 4.21 |
| C=CC(=O)N1CCC(Oc2cc3c(Nc4ccc(Cl)c(Cl)c4F)ncnc3cc2OC)CC1 [Poziotinib (HM781-36B)] | 56% and 63.7% | 65.6 | 71.9 | 72.6 | 53.4 | 58 | 73.7 | 66.7 |
| CCCCCCCCOC(=O)c1cc(O)c(O)c(O)c1 [Octyl gallate] | 47.3% and 44.6% | 58.7 | 32.3 | 51 | 48.4 | 28.9 | 52.9 | 56.1 |
| Nc1c(Br)cc(Br)cc1CN[C@H]1CC[C@H](O)CC1 [Ambroxol] | 97.6% and 99.3% | 98.9 | 96.2 | 96.7 | 101 | 102 | 104 | 112 |
| COC(=O)CCC(=O)CN [Methyl Aminolevulinate Hydrochloride] | 94.6% and 91.5% | 99 | 92.2 | 94.4 | 95 | 97.2 | 93.9 | 102 |
| C=C1CC[C@H](O)C/C1=C/C=C1\CCC[C@]2(C)[C@@H]([C@H](C)/C=C/[C@H](C)C(C)C)CC[C@@H]12 [Vitamin D2 (Ergocalciferol)] | 103% and 100% | 102 | 101 | 104 | 93.4 | 102 | 100 | 98.3 |
| CCS(=O)(=O)CCn1c([N+](=O)[O-])cnc1C [Tinidazole] | 96.7% and 92.4% | 100 | 96.6 | 97.2 | 95.1 | 98.2 | 102 | 102 |
| CCNC(=O)Nc1ccc(-c2nc3c(c(N4CCOC[C@@H]4C)n2)CCN(C2COC2)C3)cc1 | 40.5% and 42.9% | 39.5 | 61.5 | 53.6 | 37.4 | 28.8 | 36.3 | 33.7 |

| SMILES | cell viability (K562; SRSF2 genotype: SRSF2 P95H/wt) | cell viability (K562; SRSF2 genotype: SRSF2 wt/wt) [%] | cell viability (MARIMO; SRSF2 genotype: SRSF2 P95H/wt) [%] | cell viability (MARIMO; SRSF2 genotype: SRSF2 wt/wt) [%] | cell viability (MOLM14; SRSF2 genotype: SRSF2 P95H/wt) [%] | cell viability (MOLM14; SRSF2 genotype: SRSF2 wt/wt) [%] | cell viability (OCI-AML2; SRSF2 genotype: P95H/wt) [%] | cell viability (OCI-AML2; SRSF2 genotype: wt/wt) [%] |
| --- | --- | --- | --- | --- | --- | --- | --- | --- |
| CC(C)(CO)c1cc2cc(NC(=O)C3(c4ccc5c(c4)OC(F)(F)O5)CC3)c(F)cc2n1C[C@@H](O)CO | 95.8% and 95.3% | 87.5 | 92.7 | 109 | 91.5 | 91.7 | 95.7 | 96 |
| CC(=O)Nc1nc2c(Oc3cc(-c4ccc(C(F)(F)F)cc4)ncn3)cccc2s1 | 99.6% and 93% | 88 | 93.3 | 103 | 95.9 | 97.7 | 90.6 | 88.9 |
| C[C@H]1O[C@@H](n2cc(F)c(=O)[nH]c2=O)[C@H](O)[C@@H]1O [Doxifluridine] | 102% and 95% | 92.1 | 100 | 104 | 96.5 | 105 | 97.3 | 99.7 |
| CCCCCCCCc1ccc(CCC(N)(CO)CO)cc1 [Fingolimod (FTY720) HCl] | 0.63% | 0.58 | 0.4 | 0.42 | 0.4 | 0.39 | 0.36 | 0.44 |
| C[C@H](Nc1ncnc2[nH]cnc12)c1cc2ccc(F)cc2nc1-c1ccccn1 | 90.3% and 89.3% | 91.5 | 81.5 | 85 | 69.2 | 67 | 64.5 | 73.4 |
| Cc1cc(Cn2cnc3c2CC(C(=O)O)N(C(=O)C(c2ccccc2)c2ccccc2)C3)ccc1N(C)C (configuration not stated) | 100% and 97.2% | 99.5 | 102 | 101 | 94.9 | 97.2 | 100 | 117 |
| Cc1ccc(C(C)C)cc1 [p-Cymene] | 111% and 96.9% | 113 | 95.9 | 99.5 | 100 | 106 | 117 | 119 |
| O=C(Nc1ccccc1-c1cn2c(CN3CC[C@@H](O)C3)csc2n1)c1ccc2ccccc2c1 | 23.9% and 46% | 39.3 | 57.1 | 65 | 72.4 | 80.5 | 65.3 | 64.4 |
| COC(=O)c1cc(OC)c(O)c(OC)c1 [Methyl syringate] | 101% and 87.8% | 91.2 | 94 | 102 | 89.2 | 92.3 | 96.8 | 101 |
| O=C(O)CCc1ccc(O)cc1O [Hydroumbellic acid] | 96% and 92.8% | 90.8 | 95.6 | 104 | 100 | 100 | 93.3 | 106 |
| OC[C@H]1O[C@H](O[C@H]2[C@H](O)[C@@H](O)C(O)O[C@@H]2CO)[C@H](O)[C@@H](O)[C@@H]1O (mixture of isomers) [Maltose] | 96.1% and 91.6% | 99.6 | 102 | 102 | 98.9 | 98.9 | 96.6 | 104 |
| CC1(C)O[C@@H]2C[C@H]3[C@@H]4CCC5=CC(=O)C=C[C@]5(C)[C@H]4[C@@H](O)C[C@]3(C)[C@]2(C(=O)CO)O1 [Desonide] | 97.9% and 104% | 102 | 102 | 110 | 106 | 100 | 104 | 121 |
| Nc1nc(=S)c2ncn([C@H]3C[C@H](O)[C@@H](CO)O3)c2[nH]1 | 29.9% and 33.4% | 29.9 | 56.1 | 44.8 | 44.1 | 31.7 | 22.8 | 27.8 |
| CN(C)CCCN1c2ccccc2Sc2ccc(Cl)cc21 [Chlorpromazine HCl] | 75.5% and 73.7% | 65.6 | 40.4 | 44.1 | 40.7 | 43.7 | 25.3 | 28.6 |
| C[C@@]12C[C@@]3(O)O[C@@H](O1)[C@]1(COC(=O)c4ccccc4)[C@H]3C[C@@]12O[C@@H]1O[C@H](CO)[C@@H](O)[C@H](O)[C@H]1O [Paeoniflorin] | 100% and 109% | 102 | 101 | 101 | 107 | 111 | 112 | 97.3 |
| COc1ccccc1OCC(O)CO (configuration not stated) [Guaifenesin (Guaiphenesin)] | 106% and 104% | 107 | 103 | 108 | 107 | 109 | 105 | 118 |
| C=C(Cc1ccccc1Cl)C(=O)OCC | 95.9% and 107% | 91.8 | 107 | 100 | 96.2 | 98.2 | 106 | 101 |
| O=S(=O)(N=Cc1c(O)ccc2ccccc12)c1cccs1 | 100% and 99.8% | 95.2 | 100 | 97.3 | 100 | 99 | 101 | 103 |
| O=c1ccc2cc(O)ccc2o1 [6-Hydroxycoumarin] | 99.5% and 104% | 102 | 99 | 90.9 | 104 | 101 | 97.9 | 99 |
